14 compounds from PubChem BioAssay (NCI) can be followed below.

Some test systems named below: HCT-15 colon; HT29 colon; SNB-75 CNS; SNB-19 CNS; U251 CNS; PC-3 prostate; SK-MEL-5 melanoma; UACC-62 melanoma; LOX IMVI melanoma; SK-MEL-28 melanoma.
Common to all, as to test: NCI-60 one-dose screen, 48 h (100 = growth as untreated, 0 = no growth, -100 = all killed)
Holding throughout (settings): 10 µM unless noted

SMILES strings stand for the structures. The panel holds about 83,000 compounds, 20% with a hit somewhere; the sample as a whole holds those more often.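 Interpretation: 100, growth as untreated; towards 0, rising growth inhibition; 0, no net growth; 0 to -100, cell death. Compounds scoring below 10 were considered active.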 Values without a mark were called inactive. The source made the active and inactive calls.

Regarding `CN(C)CC(=O)Nc1ccc(Cn2nnc3c2C(=O)c2nnn(Cc4ccc(NC(=O)CN(C)C)cc4)c2C3=O)cc1`, the growth with HCT-15 colon was 1.94% (active); in the assay on HT29 colon, -52.5% (active); in the assay with SNB-75 CNS it was -92.8% (active); with SNB-19 CNS, -75.1% (active); with U251 CNS it was -82.1% (active); in the assay on PC-3 prostate, 1.37% (active). In addition, the growth in the assay on SK-MEL-5 melanoma was -95% (active); in the assay with UACC-62 melanoma, -66.1% (active); in the assay on LOX IMVI melanoma, -30.6% (active); with SK-MEL-28 melanoma, -47.5% (active).
Take `O=C1c2cc3c(cc2-c2c1c1cc(Cl)c(Cl)cc1c(=O)n2CCCn1ccnc1)OCO3`: the growth in the assay with HCT-15 colon was 13%; in the assay on HT29 colon, -8.33% (active); with SNB-75 CNS it was 9.95% (active); with SNB-19 CNS, 13.4%; in the assay on U251 CNS, -9.41% (active); in the assay on PC-3 prostate it was 25.3%. Also, the growth in the assay with SK-MEL-5 melanoma is -9.98% (active); in the assay with UACC-62 melanoma it was -38.1% (active); in the assay with LOX IMVI melanoma, -53.6% (active); in the assay with SK-MEL-28 melanoma, 44.3%.
For the compound `COc1cc(OC)c(/C=C/C(=O)c2c(OC)cc(OC)cc2OC)c(OC)c1`, the growth with HCT-15 colon was 26%; with HT29 colon, 3.25% (active); in the assay on SNB-75 CNS, 13.7%; with SNB-19 CNS, 32.8%; in the assay on U251 CNS, 14.5%; in the assay on PC-3 prostate, 42.8%. The growth in the assay on SK-MEL-5 melanoma is 1.55% (active); in the assay on UACC-62 melanoma it was 7.8% (active); in the assay with LOX IMVI melanoma, 10.8%; in the assay on SK-MEL-28 melanoma, 21.9%.
On to `CCOC(=O)C12CCCC1=CC(=O)CC2` (stereo not given), for which the growth is 106% with HCT-15 colon; 131% in the assay with HT29 colon; 89.1% in the assay with SNB-75 CNS; 99.9% in the assay on SNB-19 CNS; 105% with U251 CNS; 94.8% in the assay on PC-3 prostate. Besides, the growth in the assay on SK-MEL-5 melanoma was 103%; in the assay on UACC-62 melanoma, 102%; with LOX IMVI melanoma, 100%; with SK-MEL-28 melanoma, 106%.
With `CC[n+]1ccc2c(c1)C(=O)c1nccc3c1c-2nc1ccccc13`, the growth in the assay on HCT-15 colon was 48.5%; in the assay with HT29 colon, 10%; in the assay on SNB-75 CNS it was -75.2% (active); in the assay with SNB-19 CNS, -70.5% (active); in the assay with U251 CNS, -60% (active); with PC-3 prostate, 3.26% (active). Also, the growth is -28.3% (active) with SK-MEL-5 melanoma, -57.7% (active) in the assay with UACC-62 melanoma, -3.96% (active) in the assay with LOX IMVI melanoma and 1.07% (active) in the assay with SK-MEL-28 melanoma.
Regarding `COC(/C=C/c1ccc([N+](=O)[O-])cc1)OC`, the growth with HCT-15 colon was 116%; in the assay with HT29 colon, 94.7%; in the assay with SNB-75 CNS, 85.9%; with SNB-19 CNS, 91.2%; in the assay with U251 CNS, 74.5%; in the assay with PC-3 prostate, 95.1%. Besides, the growth in the assay on SK-MEL-5 melanoma is 98.3%; with UACC-62 melanoma, 89.9%; with LOX IMVI melanoma it was 8.46% (active); in the assay with SK-MEL-28 melanoma, 93.5%.
With `CC/C(=C(\c1ccc(O)cc1)c1ccc(OCCN(C)CCN(C)C(=O)CCCCC(=O)c2c(C)[nH]c(/C=C3\N=C(c4ccc[nH]4)C=C3OC)c2C)cc1)c1ccccc1`, the growth was 60% in the assay on HCT-15 colon; 29.3% in the assay on HT29 colon; 105% in the assay with SNB-75 CNS; 114% in the assay with SNB-19 CNS; 72% in the assay with U251 CNS; 61.2% with PC-3 prostate. The growth with SK-MEL-5 melanoma was 77.8%; in the assay on UACC-62 melanoma it was 95.4%; in the assay with LOX IMVI melanoma it was 44.9%; in the assay on SK-MEL-28 melanoma it was 89.7%.
Regarding `CC(=O)C1=C(O)C=C2Oc3c(C(=O)/C=C/c4cc(C(F)(F)F)cc(C(F)(F)F)c4)c(O)c(C)c(O)c3[C@]2(C)C1=O`, the growth was -73% (active) with HCT-15 colon; -42.4% (active) in the assay with HT29 colon; -28.3% (active) in the assay with SNB-75 CNS; -17.5% (active) with SNB-19 CNS; -48.1% (active) in the assay on U251 CNS; -8.91% (active) in the assay with PC-3 prostate. Further, the growth with SK-MEL-5 melanoma was -93.9% (active); with UACC-62 melanoma it was -64.8% (active); with LOX IMVI melanoma, -85.4% (active); in the assay with SK-MEL-28 melanoma it was -72.4% (active).
As for `COc1ccc(-c2cc(=O)[nH]c3c(OC)c4ccccc4c(OC)c23)cc1`, the growth in the assay with HCT-15 colon is 26.3%; in the assay with HT29 colon, 2.07% (active); with SNB-75 CNS it was 13.3%; in the assay with SNB-19 CNS, 50.5%; with U251 CNS, 23.8%; with PC-3 prostate it was 14.8%. Further, the growth in the assay with SK-MEL-5 melanoma was 18.8%; in the assay on UACC-62 melanoma it was 21.1%; in the assay with LOX IMVI melanoma, 46.9%; in the assay on SK-MEL-28 melanoma, 56.6%.
Take `CC(C)Oc1nc2c(c(=O)n(C)c(=O)n2C)n1C`: the growth in the assay with HCT-15 colon is 106%; with HT29 colon it was 96.6%; with SNB-75 CNS it was 88%; in the assay on SNB-19 CNS it was 96.4%; in the assay with U251 CNS, 99.7%; in the assay on PC-3 prostate, 90.7%. For the same compound, the growth was 104% in the assay with SK-MEL-5 melanoma, 96.5% with UACC-62 melanoma, 98.9% in the assay with LOX IMVI melanoma and 105% in the assay on SK-MEL-28 melanoma.
Take `c1ccc(-c2nc(N3CCOCC3)c3c4c(sc3n2)CCCCC4)nc1`: the growth with HCT-15 colon was 59.5%; in the assay on HT29 colon, 54.5%; with SNB-75 CNS, 45.9%; in the assay with SNB-19 CNS it was 62.5%; with U251 CNS, 59.9%; in the assay on PC-3 prostate it was 41.7%. Besides, the growth in the assay with SK-MEL-5 melanoma is 23.4%; with UACC-62 melanoma it was 56.1%; with LOX IMVI melanoma it was 83.2%; in the assay with SK-MEL-28 melanoma, 61.8%.
In the case of `CCN(CC)CCC(=O)Nc1ccc(Cn2nnc3c2C(=O)c2nnn(Cc4ccc(NC(=O)CCN(CC)CC)cc4)c2C3=O)cc1`, the growth was 95.3% in the assay on HCT-15 colon; -51% (active) in the assay with HT29 colon; -92.8% (active) with SNB-75 CNS; -83.4% (active) in the assay with SNB-19 CNS; -85.1% (active) in the assay with U251 CNS; -1.02% (active) in the assay with PC-3 prostate. Moreover, the growth was -96.8% (active) with SK-MEL-5 melanoma, -79.6% (active) in the assay on UACC-62 melanoma, -12.6% (active) in the assay with LOX IMVI melanoma and -60.9% (active) with SK-MEL-28 melanoma.
`O=C(/C=C/c1cc2ccccc2[nH]c1=O)/C=C/c1cc2ccccc2[nH]c1=O`: the growth with HCT-15 colon is 48.2%; with HT29 colon, -39.2% (active); with SNB-75 CNS, 19.5%; in the assay on SNB-19 CNS, 44.5%; in the assay with U251 CNS, -9.57% (active); in the assay with PC-3 prostate, 9.61% (active). Moreover, the growth was -22.8% (active) in the assay on SK-MEL-5 melanoma, 13.5% in the assay on UACC-62 melanoma, -65.4% (active) in the assay with LOX IMVI melanoma and 37.9% in the assay on SK-MEL-28 melanoma.
With `O=C(CCCN1CCOCC1)Nc1ccc(Cn2nnc3c2C(=O)c2nnn(Cc4ccc(NC(=O)CCCN5CCOCC5)cc4)c2C3=O)cc1`, the growth was 95.8% in the assay on HCT-15 colon; 1.66% (active) in the assay on HT29 colon; -87.9% (active) in the assay on SNB-75 CNS; 59.5% with SNB-19 CNS; 18.2% in the assay with U251 CNS; 55.5% in the assay with PC-3 prostate. Moreover, the growth is 17.1% with SK-MEL-5 melanoma, 51.5% in the assay on UACC-62 melanoma, -5.71% (active) in the assay with LOX IMVI melanoma and 37.3% with SK-MEL-28 melanoma.
